Source: ChEMBL document CHEMBL3433997, “St. Jude Leishmania screening dataset” (2016)

Tests used:
Type in all cases: functional
[1] = target: Solute carrier family 2, facilitated glucose transporter member 1 (Homo sapiens) (UniProt P11166); test: ST_JUDE_LEISH: Cytotoxicity at 2uM final concentration against transgenic Leishmania Mexicana promastigotes LmGLUT1 that are glucose transport deficient and complemented with the human glucose transporter GLUT1. Activity is measured by DNA content using SYBR green in vitro
[2] = target: Hexose transporter 1 (Plasmodium falciparum) (UniProt O97467); test: ST_JUDE_LEISH: Cytotoxicity at 2uM final concentration against transgenic Leishmania Mexicana promastigotes LmPfHT that are glucose transport deficient and complemented with the Plasmodium falciparum hexose transporter. Activity is measured by DNA content using SYBR green in vitro
[3] = target: Glucose transporter (Leishmania mexicana) (UniProt O61059); test: ST_JUDE_LEISH: Cytotoxicity at 2uM final concentration against transgenic Leishmania Mexicana promastigotes LmGT2 that are glucose transport deficient and complemented with the L. Mexicana glucose transporter 2. Activity is measured by DNA content using SYBR green in vitro

Solute carrier family 2, facilitated glucose transporter member 1 (Homo sapiens), sequence (P11166 whole entry): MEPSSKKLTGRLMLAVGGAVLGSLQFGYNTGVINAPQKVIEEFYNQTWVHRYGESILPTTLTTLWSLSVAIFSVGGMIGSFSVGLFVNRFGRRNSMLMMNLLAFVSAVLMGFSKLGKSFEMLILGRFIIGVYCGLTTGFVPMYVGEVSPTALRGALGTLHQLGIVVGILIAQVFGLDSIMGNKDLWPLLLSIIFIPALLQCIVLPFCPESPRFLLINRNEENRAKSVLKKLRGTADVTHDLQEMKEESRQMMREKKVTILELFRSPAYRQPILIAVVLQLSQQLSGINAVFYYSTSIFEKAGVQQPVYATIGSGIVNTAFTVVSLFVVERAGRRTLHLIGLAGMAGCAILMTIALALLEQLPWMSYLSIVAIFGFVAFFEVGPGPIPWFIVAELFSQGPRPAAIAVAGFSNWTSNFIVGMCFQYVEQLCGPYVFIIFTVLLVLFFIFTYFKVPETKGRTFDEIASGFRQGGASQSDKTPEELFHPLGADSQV

SMILES	inhibition [1]	inhibition [2]	inhibition [3]
CN1CCCc2ccc(NC(=O)C=Cc3ccc(-c4ccc(F)cc4F)o3)cc2C1	0.88%	0.81%	2.73%
CNCc1cccc(-c2ccc3ccnc(N)c3c2)c1	7.92%	10.7%	7.76%
CCN(CC)CCON=Cc1cc(C)c2[nH]c3ccc(OCc4ccccc4)cc3c2c1C	-1.13%	0.92%	-2.27%
Oc1ccc(CN2CCC(NCc3cccc(C(F)(F)F)c3)CC2)cc1	11.3%	13.7%	13.7%
O=C(Nc1ccc(-c2ccccc2)s1)N[C@H]1CCN(Cc2ccc(OCCCN3CCCCC3)cc2)C1	0.93%	1.34%	2.81%
CCNC(=O)c1ccc2c(c1)c(C)c(C)n2Cc1ccc(F)cc1	0.6%	-0.64%	1.15%
CCOc1cc(C)ccc1C1CCN(CCCCNC(=O)c2cccc(-c3ccc(C(F)(F)F)cc3)c2)CC1	1.54%	2.27%	2.69%
CC(C)CNC(=O)c1ccnc(-c2ccc(CNC3Cc4ccccc4C3)cc2)c1	-0.85%	-0.27%	-1.63%
CN(C)c1cc(NC(=O)Nc2ccc(SC(F)(F)F)cc2)c2ccccc2n1	-0.23%	0.11%	0.58%
C=CCn1c(SCC(=O)Nc2cc(C)ccc2OC)nc2sc(C)cc2c1=O	4.32%	3.15%	2.13%
CC[C@H](C)CNC(=O)c1cncc(-c2ccc(CN(C)C3CCN(C)CC3)cc2)c1	3.57%	3.62%	5.08%
COc1ccc(C(=O)N2CCC3(CC2)C(=O)N(CC(=O)NCC2CCCCC2)CN3c2ccccc2)c(OC)c1	5.13%	7.03%	3.99%
O=C(Nc1cccc(-c2ccc(-c3nc4cc(F)ccc4[nH]3)cc2)c1)c1csnn1	12.4%	11.9%	11.1%
